# A number with no mark means an inactive call.
# Tests used:
# Test in all cases: log2 ratio of Biotin-Ahx-Ub-VS probe labelling (fragment/DMSO); higher = less target engagement (more negative = stronger competition), active = hit call of the paper (q ≤ 0.05, log2 ratio ≤ -1)
# Settings in all cases: compound concentration: 200 uM; treatment time: 3 h
# OTUD6B = molecular target: T1, OTUD6B (UniProt Q8N6M0)
# T1 sequence (whole entry): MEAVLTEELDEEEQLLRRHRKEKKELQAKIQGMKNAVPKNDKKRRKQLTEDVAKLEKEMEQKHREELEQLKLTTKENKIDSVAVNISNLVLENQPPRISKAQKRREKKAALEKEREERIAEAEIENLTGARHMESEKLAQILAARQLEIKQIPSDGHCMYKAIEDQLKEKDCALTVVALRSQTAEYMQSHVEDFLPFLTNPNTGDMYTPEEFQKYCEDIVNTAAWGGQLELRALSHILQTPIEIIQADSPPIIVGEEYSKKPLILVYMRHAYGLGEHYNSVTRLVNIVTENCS
# Method in brief: (§1)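 HEK293T lysate, 495 µg per sample in Tris/CHAPS/IGEPAL buffer with protease inhibitors, was treated in triplicate with fragment at 200 µM or vehicle for 3 h and then with Biotin-Ahx-Ub-VS at 0.5 µM final for 1 h. Labelled DUBs were NeutrAvidin-enriched, digested with LysC and trypsin, and run by diaPASEF LC-MS/MS. Spectronaut label-free quantities were global-median-normalised, and values are average log2 fragment/vehicle ratios by unpaired t-test on proteins with ≥2 unique peptides.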
# OTUD7B = molecular target: T2, OTUD7B (UniProt Q6GQQ9)
# T2 sequence (whole entry): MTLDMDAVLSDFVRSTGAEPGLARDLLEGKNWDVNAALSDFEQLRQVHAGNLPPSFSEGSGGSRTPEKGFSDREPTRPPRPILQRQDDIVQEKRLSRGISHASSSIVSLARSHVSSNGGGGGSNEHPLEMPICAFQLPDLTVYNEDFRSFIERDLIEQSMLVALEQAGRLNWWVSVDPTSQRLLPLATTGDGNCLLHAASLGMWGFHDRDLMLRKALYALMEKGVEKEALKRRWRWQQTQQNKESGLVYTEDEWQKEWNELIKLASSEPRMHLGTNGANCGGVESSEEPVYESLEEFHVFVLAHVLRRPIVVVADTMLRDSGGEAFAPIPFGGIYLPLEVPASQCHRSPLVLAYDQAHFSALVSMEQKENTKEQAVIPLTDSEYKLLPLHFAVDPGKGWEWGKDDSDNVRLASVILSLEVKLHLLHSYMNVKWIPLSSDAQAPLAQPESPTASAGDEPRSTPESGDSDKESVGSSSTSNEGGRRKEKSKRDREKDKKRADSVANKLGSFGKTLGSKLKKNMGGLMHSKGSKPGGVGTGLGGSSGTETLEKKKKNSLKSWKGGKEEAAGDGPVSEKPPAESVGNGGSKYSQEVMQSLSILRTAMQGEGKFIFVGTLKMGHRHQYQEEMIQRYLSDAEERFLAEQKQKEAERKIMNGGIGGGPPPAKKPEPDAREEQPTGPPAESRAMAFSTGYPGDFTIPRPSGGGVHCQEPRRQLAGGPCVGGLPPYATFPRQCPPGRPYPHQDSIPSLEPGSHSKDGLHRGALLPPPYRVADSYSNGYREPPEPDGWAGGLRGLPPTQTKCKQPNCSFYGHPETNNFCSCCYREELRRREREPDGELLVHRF
# Method in brief: as §1
# PRPF8 = PRPF8 (UniProt Q6P2Q9)
# Method in brief: as §1
# PSMD7 = molecular target: T3, PSMD7 (UniProt P51665)
# T3 sequence (whole entry): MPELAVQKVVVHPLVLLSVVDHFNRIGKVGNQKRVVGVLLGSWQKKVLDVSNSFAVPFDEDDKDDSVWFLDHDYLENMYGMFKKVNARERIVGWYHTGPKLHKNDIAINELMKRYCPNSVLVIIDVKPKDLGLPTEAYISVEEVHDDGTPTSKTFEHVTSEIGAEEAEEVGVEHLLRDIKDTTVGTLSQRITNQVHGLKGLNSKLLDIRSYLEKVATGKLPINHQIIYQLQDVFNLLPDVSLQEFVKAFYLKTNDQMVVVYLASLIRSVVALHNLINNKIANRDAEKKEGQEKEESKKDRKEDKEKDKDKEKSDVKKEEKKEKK
# Method in brief: as §1
# UCHL1 = UCHL1 (UniProt P09936)
# Method in brief: as §1
# UCHL3 = molecular target: T4, UCHL3 (UniProt P15374)
# T4 sequence (whole entry): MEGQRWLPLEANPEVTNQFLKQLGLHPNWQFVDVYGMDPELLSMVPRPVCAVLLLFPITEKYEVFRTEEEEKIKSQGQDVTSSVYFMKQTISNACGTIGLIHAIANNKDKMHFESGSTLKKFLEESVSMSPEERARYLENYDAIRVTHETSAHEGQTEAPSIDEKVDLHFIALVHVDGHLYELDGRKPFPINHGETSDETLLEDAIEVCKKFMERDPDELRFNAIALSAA
# Method in brief: as §1
# UCHL5 = molecular target: T5, UCHL5 (UniProt Q9Y5K5)
# T5 sequence (whole entry): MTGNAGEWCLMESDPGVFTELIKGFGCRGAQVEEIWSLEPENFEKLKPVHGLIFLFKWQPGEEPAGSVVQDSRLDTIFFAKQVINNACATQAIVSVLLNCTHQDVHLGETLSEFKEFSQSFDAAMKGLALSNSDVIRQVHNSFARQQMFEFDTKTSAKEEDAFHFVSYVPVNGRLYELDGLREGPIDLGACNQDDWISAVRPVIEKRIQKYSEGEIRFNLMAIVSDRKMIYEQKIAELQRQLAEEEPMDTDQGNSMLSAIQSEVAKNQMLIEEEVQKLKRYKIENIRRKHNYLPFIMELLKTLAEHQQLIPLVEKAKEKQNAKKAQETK
# Method in brief: as §1
# USP10 = USP10 (UniProt Q14694)
# Method in brief: as §1
# USP15 = molecular target: T6, USP15 (UniProt Q9Y4E8)
# T6 sequence (whole entry): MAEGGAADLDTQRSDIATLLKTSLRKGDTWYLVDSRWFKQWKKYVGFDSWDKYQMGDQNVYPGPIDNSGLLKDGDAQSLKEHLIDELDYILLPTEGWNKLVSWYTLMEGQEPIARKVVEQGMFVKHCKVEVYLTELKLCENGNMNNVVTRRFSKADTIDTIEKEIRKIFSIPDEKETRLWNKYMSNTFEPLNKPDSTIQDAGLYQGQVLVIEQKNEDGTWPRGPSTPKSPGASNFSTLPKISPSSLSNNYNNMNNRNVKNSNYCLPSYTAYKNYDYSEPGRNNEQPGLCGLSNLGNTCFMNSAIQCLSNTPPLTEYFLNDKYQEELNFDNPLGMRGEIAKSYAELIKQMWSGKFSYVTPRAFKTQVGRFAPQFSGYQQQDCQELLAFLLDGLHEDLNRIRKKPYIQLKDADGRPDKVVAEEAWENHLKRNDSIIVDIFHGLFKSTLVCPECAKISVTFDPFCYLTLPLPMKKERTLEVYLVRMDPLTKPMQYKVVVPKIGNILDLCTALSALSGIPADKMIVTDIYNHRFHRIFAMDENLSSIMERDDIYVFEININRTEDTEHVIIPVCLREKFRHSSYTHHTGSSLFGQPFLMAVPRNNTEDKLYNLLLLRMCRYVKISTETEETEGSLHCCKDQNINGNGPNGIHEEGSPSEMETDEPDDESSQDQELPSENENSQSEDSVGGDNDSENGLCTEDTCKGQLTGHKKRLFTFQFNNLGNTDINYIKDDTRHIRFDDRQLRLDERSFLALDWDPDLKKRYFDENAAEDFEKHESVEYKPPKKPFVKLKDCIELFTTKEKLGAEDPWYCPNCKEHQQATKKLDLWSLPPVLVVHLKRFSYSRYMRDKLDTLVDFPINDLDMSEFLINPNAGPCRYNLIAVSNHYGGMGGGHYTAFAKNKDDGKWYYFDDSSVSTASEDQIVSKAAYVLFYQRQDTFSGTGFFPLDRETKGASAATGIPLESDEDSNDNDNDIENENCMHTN
# Method in brief: as §1
# USP16 = USP16 (UniProt Q9Y5T5)
# Method in brief: as §1
# USP16, sequence (Q9Y5T5 whole entry, looked up): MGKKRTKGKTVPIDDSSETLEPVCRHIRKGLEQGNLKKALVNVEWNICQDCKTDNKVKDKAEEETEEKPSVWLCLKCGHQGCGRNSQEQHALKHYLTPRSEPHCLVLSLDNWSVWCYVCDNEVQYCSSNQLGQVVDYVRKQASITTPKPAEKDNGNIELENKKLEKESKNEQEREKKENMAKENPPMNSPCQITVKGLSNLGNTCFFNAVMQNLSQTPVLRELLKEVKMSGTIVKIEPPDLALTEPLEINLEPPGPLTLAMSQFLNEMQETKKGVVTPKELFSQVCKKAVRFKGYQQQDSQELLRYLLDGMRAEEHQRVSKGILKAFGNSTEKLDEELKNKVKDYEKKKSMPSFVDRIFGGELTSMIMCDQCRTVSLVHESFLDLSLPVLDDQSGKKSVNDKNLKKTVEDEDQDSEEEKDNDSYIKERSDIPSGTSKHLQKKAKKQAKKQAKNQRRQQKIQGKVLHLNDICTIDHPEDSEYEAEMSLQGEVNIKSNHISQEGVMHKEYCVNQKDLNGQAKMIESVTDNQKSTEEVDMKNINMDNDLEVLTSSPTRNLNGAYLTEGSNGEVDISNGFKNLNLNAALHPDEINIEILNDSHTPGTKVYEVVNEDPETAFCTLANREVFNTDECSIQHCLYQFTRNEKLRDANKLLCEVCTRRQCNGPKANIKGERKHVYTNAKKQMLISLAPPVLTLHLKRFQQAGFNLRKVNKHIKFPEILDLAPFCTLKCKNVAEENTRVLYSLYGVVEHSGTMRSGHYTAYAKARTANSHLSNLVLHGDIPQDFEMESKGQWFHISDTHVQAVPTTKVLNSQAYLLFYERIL
# UCHL1, sequence (P09936 whole entry, looked up): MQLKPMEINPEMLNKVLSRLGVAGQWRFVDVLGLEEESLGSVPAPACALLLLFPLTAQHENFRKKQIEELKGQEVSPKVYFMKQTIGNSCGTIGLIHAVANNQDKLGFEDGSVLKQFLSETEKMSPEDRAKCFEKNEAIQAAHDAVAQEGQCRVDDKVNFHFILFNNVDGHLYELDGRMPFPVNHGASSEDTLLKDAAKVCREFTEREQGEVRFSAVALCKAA
# USP10, sequence (Q14694 whole entry): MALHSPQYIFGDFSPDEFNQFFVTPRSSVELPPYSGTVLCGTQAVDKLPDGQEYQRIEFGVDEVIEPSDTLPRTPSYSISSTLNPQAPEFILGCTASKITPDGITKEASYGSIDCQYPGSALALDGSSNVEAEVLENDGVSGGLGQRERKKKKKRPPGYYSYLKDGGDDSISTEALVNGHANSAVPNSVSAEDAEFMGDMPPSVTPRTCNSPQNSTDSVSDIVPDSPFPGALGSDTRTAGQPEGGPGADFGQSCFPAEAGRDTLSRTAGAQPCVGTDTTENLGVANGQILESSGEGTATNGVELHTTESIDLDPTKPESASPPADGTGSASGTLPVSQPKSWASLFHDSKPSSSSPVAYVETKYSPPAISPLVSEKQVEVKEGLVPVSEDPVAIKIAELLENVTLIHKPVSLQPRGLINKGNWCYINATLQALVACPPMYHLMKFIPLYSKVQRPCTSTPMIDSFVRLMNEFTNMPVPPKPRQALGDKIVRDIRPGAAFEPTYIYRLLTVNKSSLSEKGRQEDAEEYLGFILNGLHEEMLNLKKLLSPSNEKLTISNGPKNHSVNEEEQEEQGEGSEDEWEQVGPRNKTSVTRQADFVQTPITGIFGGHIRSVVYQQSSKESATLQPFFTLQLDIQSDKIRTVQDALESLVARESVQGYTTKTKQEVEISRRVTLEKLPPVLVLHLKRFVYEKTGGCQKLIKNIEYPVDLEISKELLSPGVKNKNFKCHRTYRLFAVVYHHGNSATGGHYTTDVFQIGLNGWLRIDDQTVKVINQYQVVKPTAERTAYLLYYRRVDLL
smiles,measurement,setting,value
O=C(CCl)N1CCCCC12CCOCC2,log2 ratio of Biotin-Ahx-Ub-VS probe labelling,OTUD6B,-0.371
same,log2 ratio of Biotin-Ahx-Ub-VS probe labelling,OTUD7B,-0.652
same,log2 ratio of Biotin-Ahx-Ub-VS probe labelling,PRPF8,-0.0698
same,log2 ratio of Biotin-Ahx-Ub-VS probe labelling,PSMD7,-0.183
same,log2 ratio of Biotin-Ahx-Ub-VS probe labelling,UCHL1,-2.07 (active)
same,log2 ratio of Biotin-Ahx-Ub-VS probe labelling,UCHL3,-0.176
same,log2 ratio of Biotin-Ahx-Ub-VS probe labelling,UCHL5,-0.503
same,log2 ratio of Biotin-Ahx-Ub-VS probe labelling,USP10,-0.064
same,log2 ratio of Biotin-Ahx-Ub-VS probe labelling,USP15,-0.474
same,log2 ratio of Biotin-Ahx-Ub-VS probe labelling,USP16,-0.51

# — the supplement of paper PMC11732987, “Enantioselective OTUD7B fragment discovery through chemoproteomics screening and high-throughput optimisation” (Communications Chemistry, 2025)
